TsaE inh – displaces an ADP probe from E. coli YjeE (TsaE) | purified YjeE enzyme, qHTS inhibition assay | Potency, µM | 71,000 tested, 0.05% active
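Fluorescence polarization of a BODIPY Texas Red–ADP probe (2 uM) bound to purified YjeE (10 uM) was read after 15 min room-temperature incubation with compounds. Loss of polarization marks inhibitors; ADP serves as titrated control.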
HEK293 cAMP ctrl – counter-screen for TSHR agonists: cAMP increase in parental HEK293; parental HEK293 CNG cAMP sensor, membrane potential fluorescence; Potency, µM (highest dose often 57.1 µM), without a hit: at the top dose activation, usual class: activators; 73,000 tested, 2.5% active; AID 938; further: potency means the concentration at half of the fitted maximal effect; % of control where 0% means no effect; nearly all actives have a fitted effect of over 55% in size
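Parental HEK 293 cells stably expressing a modified CNG channel (no TSHR) report cAMP rise as membrane depolarization. Membrane potential dye with 100 uM RO 20-1724 was loaded for 60 min at room temperature, then compound added for 30 min; fluorescence read at 590 nm.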
Hsp90 Hop PPI – changes Hsp90-Hop TPR2A binding signal, up or down. 71,000 tested, 0.44% active. AlphaScreen TPR2A-His6 binding biotin-Hsp90 C-terminal peptide. AID 595. Potency, µM (doses to about 57 µM), for inactives: at the highest dose activity change, negative = inhibition; active means well fitted curve in either direction with a large enough effect; inconclusive means small, poorly fitted or top-dose-only effect, or another doubt; further: potency means the concentration at half of the fitted maximal effect; on the % scale 0 is the no-effect control and ±100 the full control effect
BRCT inh red – disrupts BRCA1 BRCT binding to phosphoprotein, red fluorophore readout | P38398 | BRCT-phosphopeptide binding, red fluorescence polarization | Potency, µM (highest dose often 76.9 µM), for inactives: at the highest dose activity change, negative = inhibition, hits mostly inhibitors | 75,000 tested, 0.03% active; further: on the % scale 0 is the no-effect control and ±100 the full control effect
Target sequence (P38398 whole entry, looked up): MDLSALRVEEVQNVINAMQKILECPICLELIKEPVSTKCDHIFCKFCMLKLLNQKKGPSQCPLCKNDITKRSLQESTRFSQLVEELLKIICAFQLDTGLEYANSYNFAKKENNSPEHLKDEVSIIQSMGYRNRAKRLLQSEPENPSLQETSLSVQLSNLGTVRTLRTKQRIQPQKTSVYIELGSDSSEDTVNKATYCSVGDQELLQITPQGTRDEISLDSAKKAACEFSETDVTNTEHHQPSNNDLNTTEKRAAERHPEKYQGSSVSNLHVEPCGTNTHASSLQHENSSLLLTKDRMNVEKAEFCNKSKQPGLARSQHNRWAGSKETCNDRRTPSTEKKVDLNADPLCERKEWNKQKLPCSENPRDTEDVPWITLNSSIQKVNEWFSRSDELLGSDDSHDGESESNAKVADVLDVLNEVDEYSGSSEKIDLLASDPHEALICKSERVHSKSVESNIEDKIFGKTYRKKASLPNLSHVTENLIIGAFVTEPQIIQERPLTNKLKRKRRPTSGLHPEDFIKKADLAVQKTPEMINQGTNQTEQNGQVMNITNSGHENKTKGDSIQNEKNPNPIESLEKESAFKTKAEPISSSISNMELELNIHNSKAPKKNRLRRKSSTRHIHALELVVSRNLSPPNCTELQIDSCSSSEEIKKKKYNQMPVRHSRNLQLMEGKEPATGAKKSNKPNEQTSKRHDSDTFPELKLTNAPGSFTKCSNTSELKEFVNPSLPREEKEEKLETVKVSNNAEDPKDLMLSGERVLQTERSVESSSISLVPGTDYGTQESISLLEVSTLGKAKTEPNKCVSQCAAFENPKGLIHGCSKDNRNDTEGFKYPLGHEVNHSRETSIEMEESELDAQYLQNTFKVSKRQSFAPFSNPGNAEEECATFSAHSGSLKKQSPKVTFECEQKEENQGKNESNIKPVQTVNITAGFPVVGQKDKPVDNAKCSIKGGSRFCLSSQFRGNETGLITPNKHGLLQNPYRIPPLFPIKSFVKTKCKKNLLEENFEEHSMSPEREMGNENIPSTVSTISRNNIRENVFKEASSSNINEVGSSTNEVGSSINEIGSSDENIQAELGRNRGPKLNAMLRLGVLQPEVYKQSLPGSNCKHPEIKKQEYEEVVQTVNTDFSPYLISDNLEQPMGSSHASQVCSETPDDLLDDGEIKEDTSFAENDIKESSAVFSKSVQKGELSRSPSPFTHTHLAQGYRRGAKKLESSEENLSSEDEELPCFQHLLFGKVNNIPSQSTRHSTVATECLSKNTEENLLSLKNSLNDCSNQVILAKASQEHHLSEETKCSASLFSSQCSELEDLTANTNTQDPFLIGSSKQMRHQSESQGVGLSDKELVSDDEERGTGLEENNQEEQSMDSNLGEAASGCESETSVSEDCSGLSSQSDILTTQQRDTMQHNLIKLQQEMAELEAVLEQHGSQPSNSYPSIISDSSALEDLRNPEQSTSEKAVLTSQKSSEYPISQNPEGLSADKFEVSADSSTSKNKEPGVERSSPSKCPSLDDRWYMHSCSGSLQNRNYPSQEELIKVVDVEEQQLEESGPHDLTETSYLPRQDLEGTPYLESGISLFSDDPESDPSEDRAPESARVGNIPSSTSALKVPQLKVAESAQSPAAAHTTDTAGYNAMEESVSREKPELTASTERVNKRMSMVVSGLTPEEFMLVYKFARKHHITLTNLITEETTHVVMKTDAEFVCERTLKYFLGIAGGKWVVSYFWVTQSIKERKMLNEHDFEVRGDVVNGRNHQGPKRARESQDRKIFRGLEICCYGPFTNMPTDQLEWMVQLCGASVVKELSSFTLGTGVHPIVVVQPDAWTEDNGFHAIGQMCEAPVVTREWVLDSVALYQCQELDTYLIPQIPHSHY
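Rhodamine-labelled pBACH1 10-mer (100 nM) bound to BRCT domain (100 nM) at pH 7.3; compounds incubated 12 min room temperature, polarization read. Free peptide defines full inhibition; unlabelled decapeptide titrated as control.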
TSHR agonist – activates the human thyroid stimulating hormone receptor; P16473; HEK293-CNG-TSHR cells (CNG channel as cAMP sensor), membrane potential dye, cAMP; Potency, µM (top dose mostly 57.1 µM), without a hit: at the top dose activation, usual class: activators; 73,000 tested, 0.48% active; AID 926; active means well fitted activation curve with a large enough effect in the main read-out, with a control signal flat, not every such curve was filed as active; inconclusive means small, poorly fitted or top-dose-only effect, or a change in a side signal; inactive means no such curve, though single readings can be large or run the other way; % of control where 0% means no effect;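 further: the control signal comes from parental cells without the receptor; potency means the concentration at half of the fitted maximal effect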
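cAMP rise detected as CNG-channel membrane depolarization by fluorescent dye (emission 590 nm), 30 min after compound, following 60 min dye loading containing 100 uM RO 20-1724 at room temperature. Cells: TSHR/CNG HEK 293, with parental CNG HEK 293 as control.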
BRCT PPI green – blocks human BRCA1 BRCT binding to phosphopeptide, green readout; P38398; BRCA1 BRCT-phosphopeptide binding, green fluorescence polarization; Potency, µM (top dose mostly 76.9 µM), for inactives: at the top dose activity change, negative = inhibition, usual class: inhibitors; 75,000 tested, 0.05% active;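 further: potency means the concentration at half of the fitted maximal effect; plate controls were peptide without protein for full effect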
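Compounds were incubated for 12 min at room temperature with a complex of 100 nM fluorescein-tagged pBACH1 decapeptide and 250 nM His-tagged BRCT protein. Buffer was phosphate pH 7.3 with EDTA, DTT and Tween 20. Disruption of binding lowers the polarization signal.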
Hsp90 TPR2A CRC – confirmation and counter-screen of Hsp90 TPR2A co-chaperone interaction disrupters | 45 tested, 100% active | AlphaScreen TPR2A-His6 / biotin-Hsp90 peptide binding | activity, negative = inhibition, % at 40 µM or 46 µM, hits read low | AID 632 | shares compounds with Hsp90 Hop PPI;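 active means compound lowering the Hsp90 and TPR2A binding signal, whether or not the linker counterscreen also flagged it as an artifact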
parental cAMP – raises cAMP in parental HEK293 cells lacking TSH receptor | shares compounds with TSHR agonist | parental HEK293 CNG biosensor, cAMP membrane potential fluorescence | activity change, negative = inhibition, % at 32.9 µM | 150 tested, under 10 active
* = called active by the depositor; i = inactive; u = inconclusive; x = no result given; + = active, no number; [ ] = remark or other dose. Sampled rows, rich in hits. Any-hit rate of the full collection: about 3.3%. Unless noted, the call rests on the fitted dose curve; in most records, active means well fitted curve in the direction sought with a large enough effect; inconclusive means small, poorly fitted or top-dose-only effect, or another doubt; inactive means no such curve, though single readings can be large; an effect the other way counts as inactive or inconclusive.

SMILES | TsaE inh | HEK293 cAMP ctrl | Hsp90 Hop PPI | BRCT inh red | TSHR agonist | BRCT PPI green | others
CC(C)CC(N(C)C)C1(c2ccc(Cl)cc2)CCC1 (stereo unspecified) | x | 25.1µM* | x | 0.6% | u | -0.2%
COC(=O)[C@]1(C)C[C@H]1[C@H](NP(=O)(c1ccccc1)c1ccccc1)c1ccccc1 | i | u | -8.5% | 0.2% | u | -2.0%
Cc1nc2ccccc2cc1C[N+]12CN3CN(CN(C3)C1)C2 | i | -6.9%[11.4 µM] | -2.5%[11 µM] | 0.1%[15.4 µM] | 0.8%[11.4 µM] | -3.7%[15.4 µM]
CCCCCCCCOC(=O)c1ccccc1C(=O)OCCCCCCCC | i | 13.2% | u | 0.4% | -2.2% | -2.8%
COC1=C[C@H]2[C@@H]3Cc4ccc(OC)c(O)c4[C@@]2(CCN3C)CC1=O | i | 1.4% | -7.1% | x | 11.1% | x
Oc1c(Cl)c(Cl)cc(Cl)c1Cl | i | 39.8µM* | 1.2% | 0.9% | u | 0.7%
CCCCn1c(O)c(C=NCCCn2ccnc2)c(=O)[nH]c1=O | i | 4.2% | -6.1% | 1.5% | -2.0% | 1.5%
Oc1cc(Cl)c(Cl)c(Cl)c1Cl | i | 39.8µM* | 0.4% | -0.7% | u | 0.0%
N[C@H](Cn1cc(I)c(=O)[nH]c1=O)C(=O)O | i | 6.1% | -4.1% | x | 1.9% | x
CC(C)N[C@@H](C)Cc1ccc(I)cc1 | i | 0.7% | -5.9% | 1.3% | 7.3% | -2.7%
CCC(=NCC1CCCO1)c1c(O)n(Cc2ccccc2)c(=O)[nH]c1=O (stereo unspecified) | i | 3.5% | -1.3% | -0.5% | 0.6% | -0.2% | parental cAMP=5.6[25.6 µM]
CCCCOC(=O)c1ccccc1C(=O)OCc1ccccc1 | i | 15.8µM* | u | -1.9% | u | 3.3%
O=C(O)[C@@H]1C[C@H]1[C@@H](NP(=O)(c1ccccc1)c1ccccc1)c1ccccc1 | i | 3.2% | -8.2% | -0.3% | 3.0% | -2.2%
C[C@H]1C(=O)O[C@H]2CCN3CC=C(COC(=O)[C@](C)(O)[C@@]1(C)O)[C@H]23 | i | -3.3% | -1.1% | x | 0.1% | x
C=C1C/C(=C\C)C(=O)O[C@@H]2CCN3CC=C(COC(=O)[C@]1(C)O)[C@H]23 | i | 3.3% | -5.4% | x | -0.7% | x
CCOC(=O)c1c(C)n(COCCO)c2ccc(O)cc12 | i | -2.6% | -2.4% | -3.5% | -0.9% | -1.5%
C=C[C@@H]1CN2CC[C@@H]1C[C@H]2[C@H](O)c1ccnc2ccccc12 | i | 7.2% | 4.0% | x | -4.9% | x
COC(=O)[C@H]1C[C@@H]1[C@H](NP(=O)(c1ccccc1)c1ccccc1)c1ccccc1 | i | 0.501µM* | -12.5% | 1.0% | u | -3.0%
NC[C@@H]1O[C@@H](O[C@H]2[C@@H](O)[C@H](O[C@@H]3[C@H](O)[C@H](N)C[C@H](N)[C@H]3O[C@@H]3O[C@@H](CO)[C@H](O)[C@H](O)[C@@H]3N)O[C@H]2CO)[C@H](N)[C@H](O)[C@@H]1O | i | -3.6% | -2.0% | -1.7% | 0.7% | -2.4%
COC(=O)[C@@H]1C[C@@H]1[C@@H](NP(=O)(c1ccccc1)c1ccccc1)c1ccccc1 | i | 10µM* | -8.5% | x | u | x
CCn1c(C)c(C(=O)O)c2cc(OC)ccc21 | i | -7.4% | -1.7% | -0.6% | -0.2% | -1.9% | parental cAMP=6.2[25.6 µM]
Cn1ncnc2c(=O)n(C)c(=O)nc1-2 | i | u | 0.794µM* | -1.7% | u | -0.5% | Hsp90 TPR2A CRC=+
c1ccc(/N=C2\N=C(Nc3ccccn3)c3ccccc32)nc1 | i | 18.6% | -21.4% | -0.8% | 7.94µM* | -1.9%
O=C(O)[C@@H](O)[C@@H](O)[C@@H]1[O][Sb][O][C@@H]1CO | i | -5.3%[11.4 µM] | -0.8%[11 µM] | -0.9%[15.4 µM] | x | -0.1%[15.4 µM]
NC(=NCCC[C@@H](N)C(=O)O)N[N+](=O)[O-] | i | u | -4.8% | x | u | x
SMILES | TsaE inh | HEK293 cAMP ctrl | Hsp90 Hop PPI | BRCT inh red | TSHR agonist | BRCT PPI green | others
CC(C)(C)NCc1cccn1-c1sc2c(c1C#N)CCCC2 | i | 25.1µM* | u | 0.3% | u | -0.5%
CN1CCN(c2ccc([N+](=O)[O-])c3[nH]o[n+](=O)c23)CC1 | i | -0.2%[11.4 µM] | -8.2%[11 µM] | -0.8%[15.4 µM] | x | -4.0%[15.4 µM]
O=c1[nH]c(=O)n(Cc2ccccc2)c(O)c1C=NCCCn1ccnc1 | i | -5.0% | 15.8µM* | 0.2% | 0.3% | 39.4%
CNC(=O)[C@H]1C[C@@H]1[C@H](NP(=O)(c1ccccc1)c1ccccc1)c1ccccc1 | i | 15.8µM* | -7.5% | -0.3% | u | -1.7%
O=C(Oc1ccccc1)N1CCC2(CC1)CN(C(c1ccccc1)c1ccccc1)C2 | i | 31.6µM* | -9.2% | 0.5% | u | -1.1%
COC(=O)[C@@H]1C[C@H]1[C@@H](NP(=O)(c1ccccc1)c1ccccc1)c1ccccc1 | i | 12.6µM* | -6.6% | -1.3% | u | -2.4%
C[C@@H]1[C@H]2C=C[C@@H]1[C@@H](c1c3ccc(=O)c(O)c-3oc3c(O)c(O)ccc13)[C@@H]2C(=O)O | i | 1.9%[11.4 µM] | u | u | 7.0%[11.4 µM] | u
Oc1cc(Cl)c(Cl)c(Cl)c1 | i | -3.1% | -2.0% | 0.2% | 21.0% | -1.9%
O=C(Nc1ccccn1)NC12CC3CC(CC(C3)C1)C2 | i | 26.5% | -2.5% | -1.6% | 20µM* | -2.1% | parental cAMP=-8.7

Screening data as filed in PubChem BioAssay.
